Shown are actives, neighbours in structure and some others; about 0.38% of the full set was active somewhere.
USP2a inh – qHTS Assay for Inhibitors of Ubiquitin-specific Protease USP2a Using CHOP2 as the Reporter. Ubiquitin carboxyl-terminal hydrolase 2 (Homo sapiens), O75604. 330,000 compounds, 0.01% hits. USP2 core, Ub-CHOP2 coupled fluorogenic reporter, 485/531. Potency, µM (doses to about 38.3 µM), actives largely listed as inhibitors
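USP2 core (10nM final) preincubated 30min RT with compound in 20mM Tris-HCl pH 8.0, 2mM CaCl2, 2mM beta-mercaptoethanol, 0.05% CHAPS; 25nM Ub-CHOP2 plus 25nM reporter substrate added, fluorescence (Ex485/Em531) read after 60min.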
Eya2 inh – qHTS Assay for Inhibitors of the Phosphatase Activity of Eya2 | Protein phosphatase EYA2 (Homo sapiens), O00167 | recombinant Eya2, OMFP fluorescence dephosphorylation (OMFP is methylfluorescein phosphate) | Potency, µM (top dose mostly 76.9 µM), usual class: inhibitors | AID 488837, 2010 | 330,000 compounds, 0.006% hits
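Eya2 (0.2 uM) preincubated 10 min at ambient with compound, then OMFP substrate added at 50 uM; 10 min reaction in 50 mM HEPES pH 7.5, 50 mM NaCl, 5 uM MgCl2, 0.05% BSA, 1 mM DTT. Fluorescence read at Ex 485/Em 525 nm.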
TRb SRC2 PPI – qHTS for Inhibitors of the Interaction of Thyroid Hormone Receptor and Steroid Receptor Coregulator 2 | Potency, µM (highest dose often 106 µM), hits mostly inhibitors | AID 1469, 2008 | 280,000 compounds, 0.065% hits | TRbeta-SRC2 peptide binding, fluorescence polarization; receptor liganded with 1 µM T3; note: nearly all actives have a fitted effect of over 50% in size
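Human TRb ligand-binding domain (0.6 uM) is mixed with 20 nM Texas Red SRC2 peptide and 1 uM T3; after compound addition and 5 hr at ambient temperature, polarization is measured and normalized to unbound and bound controls.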
TSHR antag – Antagonists of the Thyroid Stimulating Hormone Receptor: HTS campaign | TSHR-expressing cells, TSH-stimulated cAMP HTRF, 2 h; active compounds read low | activity change, negative = inhibition, % at 11.5 µM | 330,000 compounds, 0.2% hits | AID 504810, 2011;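 active = activity change below a set negative limit, meaning inhibition stronger than a set level, cut at about -70% in these data; inconclusive = activity change between two set negative limits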
Target sequence (P16473 whole entry, looked up): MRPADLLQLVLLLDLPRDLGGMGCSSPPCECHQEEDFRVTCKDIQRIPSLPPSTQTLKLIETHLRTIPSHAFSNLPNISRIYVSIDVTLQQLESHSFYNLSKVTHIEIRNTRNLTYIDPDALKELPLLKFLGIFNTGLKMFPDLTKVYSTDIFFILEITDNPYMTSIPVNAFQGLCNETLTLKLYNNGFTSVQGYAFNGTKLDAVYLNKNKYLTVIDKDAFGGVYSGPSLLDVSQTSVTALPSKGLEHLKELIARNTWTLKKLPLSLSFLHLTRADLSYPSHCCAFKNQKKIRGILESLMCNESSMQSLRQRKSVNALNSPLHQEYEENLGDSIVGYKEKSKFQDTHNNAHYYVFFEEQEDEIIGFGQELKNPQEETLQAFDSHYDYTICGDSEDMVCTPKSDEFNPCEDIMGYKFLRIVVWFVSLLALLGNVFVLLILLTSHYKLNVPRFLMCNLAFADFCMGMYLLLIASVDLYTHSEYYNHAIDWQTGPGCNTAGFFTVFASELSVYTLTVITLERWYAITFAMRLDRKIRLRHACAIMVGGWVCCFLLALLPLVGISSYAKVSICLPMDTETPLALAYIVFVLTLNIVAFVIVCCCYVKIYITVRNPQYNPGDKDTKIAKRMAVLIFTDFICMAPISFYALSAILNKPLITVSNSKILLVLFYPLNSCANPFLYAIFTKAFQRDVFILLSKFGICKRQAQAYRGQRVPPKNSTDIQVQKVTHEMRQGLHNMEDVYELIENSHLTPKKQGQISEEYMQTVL
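Read-out is FRET at 665 nm (cryptate excitation 337 nm) from a cryptate-tagged anti-cAMP antibody, competed by cell cAMP against cAMP-d2. Compounds are tested on freshly harvested TSHR cells challenged with 4nM TSH (EC80) for 2 hours at 37 deg C.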
TR SRC2 fluor cs – Total Fluorescence Counterscreen for Inhibitors of the Interaction of Thyroid Hormone Receptor and Steroid Receptor Coregulator 2; 280,000 compounds, 0.29% hits; Potency, µM (series often up to 106 µM); TRb/SRC2 Texas Red total fluorescence interference; active = well fitted curve in either direction with a large enough effect; inconclusive = small, poorly fitted or top-dose-only effect
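Flags fluorescent or light-absorbing compounds by total fluorescence, S + 2P, at 555 nm excitation and 632 nm emission. Mixture: 20 nM Texas Red SRC2 peptide, 0.6 uM human TRb LBD, 1 uM T3, 5% DMSO; compound exposure 5 h at ambient temperature.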
CBFb RUNX1 block – qHTS Assay for Compounds Blocking the Interaction Between CBF-beta and RUNX1 for the Treatment of Acute Myeloid Leukemia; Runt-related transcription factor 1 (Homo sapiens) + Core-binding factor subunit beta …; AlphaScreen CBFb-His/RUNX1-biotin binding, biochemical; Potency, µM (top dose mostly 59.8 µM), usual class: inhibitors; 230,000 tested, under 10 active
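Interaction loss through any mechanism counts as activity. Pre-formed complex of His-CBF-beta and biotin-RUNX1 (30 nM apiece) is incubated with compound 15 min, then with 50 ng nickel and 50 ng streptavidin beads for 90 min before AlphaScreen detection.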
A number is an active result; i = inactive; ? = inconclusive; nt = no result given; [ ] = remark or other dose. Unless noted, calls come from the whole dose curve; as a rule, active = well fitted curve in the direction sought with a large enough effect; inconclusive = small, poorly fitted or top-dose-only effect, or another doubt; inactive = no such curve, though single readings can be large; an effect the other way counts as inactive or inconclusive.

SMILES	USP2a inh	Eya2 inh	TRb SRC2 PPI	TSHR antag	TR SRC2 fluor cs	CBFb RUNX1 block
COc1ccc(Cl)cc1C(=O)Nc1ccc(NC(C)=O)cc1	i	i	i	i	i	i
O=C(O)c1cc(O)c2c(c1)[C@H]([C@H]1c3cc(C(=O)O)cc(O)c3C(=O)c3c(O[C@@H]4OC(CO)C(O)C(O)C4O)cccc31)c1cccc(O[C@@H]3OC(CO)C(O)C(O)C3O)c1C2=O (stereo not given in full)	nt	nt	?	nt	22µM[quencher]	nt
O=C(O)c1ccc(NC2=C(Cl)C(=O)c3ccccc3C2=O)cc1	i	i	i	-87	i	?
CCOc1ccc(N2CC(c3nc4ccccc4n3CCCOc3ccccc3OC)CC2=O)cc1 (stereo not given)	nt	nt	i	nt	71µM[quencher]	nt
CCCC/C=C\CCCCCCCCO	nt	nt	i	nt	i	nt
O=S(=O)(NC[C@@H]1CCC[C@H](CNS(=O)(=O)c2c(F)cccc2F)C1)c1ccc2c(c1)OCCO2	i	i	nt	i	nt	nt
Cc1c(C(=O)N/N=C/c2cccs2)nc2ccccn12	i	i	i	i	178µM[quencher]	i
CC(=O)C1=C(O)C(=O)N(c2ccc(O)cc2)C1c1cccc(F)c1 (stereo not given)	i	i	nt	-80	nt	nt
COc1ccc(N=C2NC(=O)S/C2=C\c2ccc(N(C)C)cc2)cc1	i	i	32µM	i	50µM[fluorescent]	i
COCC(=O)NCc1ccc2c(c1)cc(C)n2C	i	i	i	i	i	i
O=[N+]([O-])c1cc2oc3c(c2c(C=NCc2ccccc2)c1O)CCCC3	i	i	i	i	i	i
CCOC(=O)NN1C(=O)c2ccccc2NC1c1ccc(N(C)C)cc1 (stereo not given)	i	i	i	i	112µM[quencher]	i
OCc1cccc(Oc2ccccc2)c1	nt	nt	i	nt	i	nt
Cc1cc(O)ccc1N=Cc1c(C(F)(F)F)[nH][nH]c1=O	i	i	6.3µM	i	32µM[fluorescent]	i
Cc1cc(=O)c2c(O)c3c(O)cc(O)c4c5c(O)cc(O)c6c(O)c7c(=O)cc(C)c8c1c2c(c34)c(c65)c78	nt	nt	13µM	nt	14µM[fluorescent]	?
C=C[Si](C)(C)O[Si](C)(C)C=C	nt	nt	i	nt	i	nt
CC1CCCN(S(=O)(=O)c2csc(C(N)=O)c2)C1 (stereo not given)	i	i	nt	-140	nt	nt
COc1ccc(NCc2cc3cc4c(cc3n(CC(=O)Nc3ccc(F)cc3)c2=O)OCCO4)cc1	nt	nt	i	nt	i	nt
Cc1cc(/C=C/c2ccc3cc(N(C)C)ccc3[n+]2C)c(C)n1-c1ccccc1	nt	nt	?	nt	40µM[fluorescent]	?
CCOC(=O)NN1C(=O)c2ccccc2NC1c1ccccc1 (stereo not given)	i	i	i	i	?	i
Cn1c(CNC(=O)C(Cc2ccccc2)NC(=O)c2ccccc2)cc(=O)n(C)c1=O (stereo not given)	i	i	nt	-144	nt	nt
COc1cc2ccccc2cc1C(=O)Nc1ccc2oc(-c3cccc(C)c3)nc2c1	nt	nt	?	nt	3.2µM[quencher]	nt
COc1cc(NC(=O)N2CCC(CN3CCc4ccccc4C3)CC2)cc(OC)c1	nt	nt	i	nt	?	nt
CN(CC(=O)Nc1ccccc1Cl)C(=O)COC(=O)c1ccc(Cl)nc1	i	i	nt	i	nt	nt
CCOc1ccc(N(CC(=O)Nc2ccccc2CC)S(=O)(=O)c2c(C)noc2C)cc1	nt	nt	i	nt	i	nt
SMILES	USP2a inh	Eya2 inh	TRb SRC2 PPI	TSHR antag	TR SRC2 fluor cs	CBFb RUNX1 block
O=C(c1ccc(N2CCCC2)c([N+](=O)[O-])c1)N1CCN(c2ccccn2)CC1	i	i	i	i	i	i
COc1ccccc1C(=O)COC(=O)/C=C/c1ccccc1	i	i	nt	-93	nt	nt
CCc1c(C)c2ccc(O)c(CN3CCN(c4cc(Cl)ccc4C)CC3)c2oc1=O	nt	nt	i	nt	i	nt
O=C(c1ccc(F)cc1)n1nc(-c2cccnc2)nc1NCc1ccccc1	nt	nt	i	nt	i	nt
Cc1sc2ncn(CC(=O)N(C)c3cccc(C(F)(F)F)c3)c(=O)c2c1S(=O)(=O)N1CCN(c2ncccn2)CC1	nt	nt	i	nt	0.079µM[quencher]	nt
CCS(=O)(=O)c1ccc(O)c(Nc2cc(C)nc(SC)n2)c1	nt	nt	i	nt	0.1µM[quencher]	nt
CN(CC(=O)Nc1ccccc1Cl)C(=O)COC(=O)c1nc(Cl)c(Cl)c(Cl)c1Cl	i	i	nt	-89	nt	nt
Cc1ccc(S(=O)(=O)N(Cc2ccccc2)c2ccccc2C(=O)N2CCCCC2)cc1	i	i	nt	-78	nt	nt
O=c1c2ccccc2c(C=Nc2ccc(S(=O)(=O)N3CCCCC3)cc2)c(O)n1-c1ccc(Cl)cn1	i	i	i	i	35µM[quencher]	i
CC(=O)c1ccc2c(c1)C1C=CCC1C(C(=O)O)N2 (stereo not given)	11µM	i	i	i	i	i
CC(CCO)Nc1nc2c(c(=O)n(C)c(=O)n2C)n1Cc1ccc(Br)cc1 (stereo not given)	nt	nt	i	nt	0.0071µM[quencher]	nt
O=S(=O)(O)c1ccc2c(c1)-c1nc-2nc2[nH]c(nc3nc(nc4[nH]c(n1)c1ccc(S(=O)(=O)O)cc41)-c1ccc(S(=O)(=O)O)cc1-3)c1ccc(S(=O)(=O)O)cc21	nt	nt	?	nt	2.2µM[quencher]	nt
O=C(CSc1nnc(-c2cccnc2)s1)Nc1ccnc2ccccc12	i	i	i	i	i	?
Cc1cccc(OCC(=O)NCc2ccc3c(c2)CCN3C(=O)c2ccccc2)c1	nt	nt	i	nt	i	nt
Cc1ccc(CCNC(=O)C2CCN(S(=O)(=O)c3cccc4cccnc34)CC2)cc1	i	i	nt	-107	nt	nt
CCOC(=O)c1c(C)oc2ccc(NS(=O)(=O)c3ccc(C(=O)O)cc3)cc12	i	i	i	i	i	i
O=C(c1ccc2c(c1)OCCO2)N(Cc1cccnc1)c1nc2c(F)cccc2s1	nt	nt	i	nt	i	nt
O=C1/C(=C/c2ccc(O)c(O)c2)Oc2ccccc21	nt	nt	i	nt	i	?
CC(C)CN=Cc1c(O)c([N+](=O)[O-])cc2oc3c(c12)CCCC3	i	i	i	-85	?	i
Oc1c(C(c2ccccc2F)N2CCN(c3ccccc3F)CC2)sc2nc(-c3ccco3)nn12 (stereo not given)	nt	nt	i	nt	i	nt
COc1ccccc1N1CCN(C(=O)CCCN2C(=O)c3cccc4cccc(c34)C2=O)CC1	i	i	i	-72	i	?
O=C(O)c1ccc(/C=N/N2CCN(Cc3ccc(Cl)cc3)CC2)cc1	i	i	i	i	i	i
COc1ccc(NC(=O)c2nc(S(=O)(=O)Cc3cccc(C)c3)ncc2Cl)c(OC)c1	i	?	nt	-80	nt	nt
